Compounds without any hit were thinned out: in the full panel of roughly 83,000, 20% have a hit.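 Note: values are percent growth. 100 is the growth of untreated cells, values between 100 and 0 indicate rising inhibition; between -100 and 0 indicates cell death.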 A number with no mark means an inactive call. Active and inactive are the calls of the source. Rule for the calls: active = growth percent below 10; inactive = the rest.
How the values were obtained:
Test in all cases: NCI-60 one-dose screen, 48 h (100 = growth as untreated, 0 = no growth, -100 = all killed)
Conditions in all cases: 10 µM unless noted
[1] = tested on: T-47D breast
[2] = tested on: BT-549 breast
[3] = tested on: MDA-MB-435 melanoma
[4] = tested on: SW-620 colon
[5] = tested on: MCF7 breast
[6] = tested on: HCT-116 colon
[7] = tested on: HCC-2998 colon
[8] = tested on: KM12 colon

Compound | growth [1] | growth [2] | growth [3] | growth [4] | growth [5] | growth [6] | growth [7] | growth [8]
C=C(C)[C@@H]1CC[C@]2(C(=O)NCCNCCNC(=O)OC(C)(C)C)CC[C@]3(C)[C@H](CC[C@@H]4[C@@]5(C)CCC(=O)C(C)(C)[C@@H]5CC[C@]43C)[C@@H]12 | 28% [100 µM] | 54.2% [100 µM] | 36.8% [100 µM] | 28.8% [100 µM] | 22.2% [100 µM] | 17.5% [100 µM] | 60.5% [100 µM] | 34.3% [100 µM]
[2H]C1([2H])CCN(C(=O)C2CC2)c2cc(NS(=O)(=O)c3ccc(-c4cccc(C(N)=O)c4)cc3)ccc21 | 19.5% | 79% | -11.2% (active) | 31% | 21.4% | 81.5% | 60.1% | 19.8%
O=[N+]([O-])c1cc([N+](=O)[O-])c(C(F)(F)F)cc1NN=C(c1ccc(O)cc1)c1ccc(O)cc1 | -6.47% (active) | 132% | 99.1% | 106% | -10.1% (active) | -82.4% (active) | -55.5% (active) | 84%
CC(C)=CC/C=C(/C)[C@H]1CC[C@]2(C)[C@@H]1CC[C@@H]1[C@@]3(C)CC/C(=N/O)C(C)(C)[C@@H]3CC[C@]12C | 27.2% [100 µM] | 61.5% [100 µM] | 52.2% [100 µM] | 61.3% [100 µM] | 36.1% [100 µM] | 24.1% [100 µM] | 69.5% [100 µM] | 51.6% [100 µM]
COc1cc(/C=C/C(=O)/C=C/c2ccc(-n3ccnc3C)cc2)ccc1O | 54.5% | 95.5% | -3.29% (active) | 2.17% (active) | 4.86% (active) | 90.6% | -47.3% (active) | -49.7% (active)
Cn1cc(-c2nnc(-c3cn(C)c4ncc(Br)cc34)o2)c2ccccc21 | 62% | 95.2% | 27.4% | 83.6% | 44.7% | 98% | 95.9% | 56.3%
CCCCOC(=O)c1cccc([N+](=O)[O-])c1 | 110% | 104% | 103% | 103% | 115% | 113% | 98.5% | 108%
O=C1CC(C(F)(F)F)Cc2nc3ccc(Br)cc3cc21 (stereo unspecified) | 62.9% | 96.3% | 94.4% | 92.4% | 74.3% | 73.9% | 109% | 64.4%
COc1cc(/C=C/C(=O)/C=C/c2ccc(-n3ccnc3)cc2)ccc1O | 58% | 102% | -9.19% (active) | 8.7% (active) | 6.22% (active) | 97.5% | 42.7% | -42.4% (active)
CC1(C)CC[C@]2(C(=O)O)CC[C@]3(C)[C@H](CC[C@@H]4[C@@]5(C)CCC(=O)C(C)(C)[C@@H]5CC[C@]43C)[C@H]2[C@H]1OC(=O)C(F)(F)F | -25.2% [100 µM] (active) | -70% [100 µM] (active) | -69.3% [100 µM] (active) | -64.9% [100 µM] (active) | -40.1% [100 µM] (active) | -66.3% [100 µM] (active) | -93.7% [100 µM] (active) | -75.7% [100 µM] (active)
CCN(CC)CCCCCCNc1cccc2cc(Br)cnc12 | 112% | 80.8% | 31.5% | 56.5% | 109% | 72.2% | 88.3% | 65.7%
CNC(=O)c1cc(Oc2cccc3nc(NC(=O)Nc4cc(C(F)(F)F)cc(C(F)(F)F)c4)ccc23)ccn1 | 15.5% | 46.1% | 40.2% | 63.8% | 50.4% | 36.7% | 79.7% | 53.8%
C=C(C)[C@@H]1CC[C@]2(C)[C@H](CC=C3[C@@H]4[C@@H](C)[C@H](C)CC[C@]4(C(N)=O)CC[C@]32C)[C@@]1(C)CCC#N | 5.58% [100 µM] (active) | -25.4% [100 µM] (active) | 1.04% [100 µM] (active) | 7.86% [100 µM] (active) | 2.14% [100 µM] (active) | -43.8% [100 µM] (active) | -22.4% [100 µM] (active) | -46.4% [100 µM] (active)
CC1=CC[C@@H]2C(C)(C)[C@@H](O)CC[C@@]2(C)[C@@H]1COc1ccc2ccc(=O)oc2c1 | -10.1% (active) | 18% | 77.6% | 79.2% | 77.8% | 44.6% | 88% | 40.4%
CCN=C1C=CC(=C(c2ccc(N(CC)CC)cc2)c2ccc(N(CC)CC)cc2)c2ccccc21 | -45.7% (active) | -67.2% (active) | -31.6% (active) | -42.9% (active) | -74% (active) | -45.7% (active) | -81% (active) | -86.2% (active)
CC1(C)C(=O)/C(=C\c2cccnc2)C[C@]2(C)[C@H]3CC[C@@H]4[C@H]5[C@H](C(=O)/C=C/c6cccnc6)CC[C@]5(C(=O)O)CC[C@@]4(C)[C@]3(C)CC[C@@H]12 | -10% [100 µM] (active) | -32.2% [100 µM] (active) | -78.2% [100 µM] (active) | -21.8% [100 µM] (active) | -41.9% [100 µM] (active) | -56.7% [100 µM] (active) | -76.4% [100 µM] (active) | -82.1% [100 µM] (active)
C#C[C@]1(O)CC[C@H]2[C@@H]3CC=C4c5nc(Nc6ccc(OC)cc6OC)sc5CC[C@]4(C)[C@H]3CC[C@@]21C | 22.3% | -16.7% (active) | -4.22% (active) | -12.8% (active) | 4.51% (active) | -21.1% (active) | 29.8% | -50.4% (active)
CC1(C)[C@@H](NOCCCN)CC[C@]2(C)[C@H]3C(=O)C=C4[C@@H]5C[C@](C)(C(=O)O)CC[C@]5(C)CC[C@@]4(C)[C@]3(C)CC[C@@H]12 | -29.8% [100 µM] (active) | -23.2% [100 µM] (active) | -59.1% [100 µM] (active) | -43.3% [100 µM] (active) | -25.2% [100 µM] (active) | -87.4% [100 µM] (active) | -50% [100 µM] (active) | -65.8% [100 µM] (active)
CC1(C)CC[C@]2(C(N)=O)CC[C@]3(C)C(=CC[C@@H]4[C@@]5(C)C/C(=C/c6ccncc6)C(=O)C(C)(C)[C@@H]5CC[C@]43C)[C@@H]2C1 | -24.8% [100 µM] (active) | -24.9% [100 µM] (active) | -56.3% [100 µM] (active) | -32.1% [100 µM] (active) | -36.6% [100 µM] (active) | -22.7% [100 µM] (active) | -50.4% [100 µM] (active) | -52.3% [100 µM] (active)
O=c1cc(-c2ccccc2)oc2cc(OCc3cn(Cc4ccc(F)cc4)nn3)cc(O)c12 | 44.2% [100 µM] | 16.3% [100 µM] | 98.2% [100 µM] | 102% [100 µM] | 65.7% [100 µM] | 48.5% [100 µM] | 100% [100 µM] | 99.4% [100 µM]
CNC(=O)c1cc(Oc2ccc3nc(NC(=O)c4ccc5ncccc5c4)sc3c2)ccn1 | 51.3% | 82.4% | 91.6% | 112% | 88% | 103% | 106% | 101%
C=C(C)[C@@H]1CC[C@]2(C)[C@H](C(=O)C=C3[C@@H]4C[C@](C)(C(=O)N5CCN(C)CC5)CC[C@]4(C)CC[C@]32C)[C@@]1(C)CCC#N | -40.5% [100 µM] (active) | -73.3% [100 µM] (active) | -81% [100 µM] (active) | -80% [100 µM] (active) | -71.1% [100 µM] (active) | -70.7% [100 µM] (active) | -94% [100 µM] (active) | -80.2% [100 µM] (active)
C=C(C)[C@@H]1CC[C@]2(C(=O)NCCNCCNCCN)CC[C@]3(C)[C@H](CC[C@@H]4[C@@]5(C)CC[C@H](O)C(C)(C)[C@@H]5CC[C@]43C)[C@@H]12 | -32.6% [100 µM] (active) | -51.9% [100 µM] (active) | -89.2% [100 µM] (active) | -86.7% [100 µM] (active) | -60.5% [100 µM] (active) | -26.5% [100 µM] (active) | -90.4% [100 µM] (active) | -52.2% [100 µM] (active)
c1coc2occoc=2o1 | 98% | 104% | 102% | 110% | 104% | 109% | 108% | 106%
COc1ccc(C(=O)CSc2nnc(-c3cc(-c4ccccc4)nc4ccccc34)o2)cc1 | 108% | 105% | 106% | 107% | 103% | 101% | 118% | 105%
CC(C)[N+](C)(C)CC(O)COc1cccc2ccccc12 (stereo unspecified) | 102% | 112% | 118% | 99.7% | 102% | 113% | 101% | 96.1%
O=C1Nc2ccccc2/C1=C/C(=O)c1ccc(N2CCCC2)cc1 | 40.5% | 107% | -51.9% (active) | 5.46% (active) | 17.8% | 103% | 77.9% | 15.1%
